Source: PubChem
In the library only some 3.1% were active in any assay of this set; here they are far more common.
HSF1 activator: increases HSF-1 driven luciferase reporter signal; NIH3T3-HGL HSF-1 luciferase reporter, MG132, 8 h; 100% = twice DMSO control signal; activation, % at 9 µM; hit rate 1.7% among 300,000;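 active = mean replicate activation of at least 50% with a set share of replicates each reaching 50%; inconclusive = only one of those two conditions met; inactive = mean below 50% and too few replicates reaching it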;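 also: 0% = median of the neutral control wells and 100% = twice that signal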
ARNT TACC3 PPI: disruptors of human ARNT/TACC3 interaction. Q9Y6A5. AlphaScreen His-ARNT PAS-B/GST-TACC3 binding, luminescence; TACC3 fragment carries E629A point mutation. inhibition, % at 9.99 µM. hit rate 0.66% among 390,000. AID 623870;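 active = mean inhibition of replicates at least 50% and at least half of replicates each reaching 50%; inconclusive = half or more replicates reach 50% but mean below 50%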;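 also: 0% = complete ARNT plus TACC3 wells and 100% = ARNT alone without TACC3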
HIF act: HIF pathway transcriptional activation | U2OS HRE-luciferase reporter, luminescence; normalized: DMSO 0%, desferrioxamine 100% | activation, % at 7.5 µM (by protocol) | hit rate 0.32% among 300,000;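 active = mean activation of at least 10% of the iron chelator positive control signal, with at least half of replicates also reaching 10%; inconclusive = mean and replicate majority disagree about reaching 10%; inactive = mean and most replicates under 10%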
HSP90 inh: HSP90 refolding inhibition in rabbit reticulocyte lysate; luciferase refolding luminescence, 3 h; inhibition, % at 5.6 µM; hit rate 0.91% among 290,000; AID 1789;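 active = inhibition above the screen-wide mean plus 3 SD, computed separately per campaign, cut at about 16% in these data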;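 also: 0% = DMSO wells and 100% = 60 µM geldanamycin wells; inhibitors lower the luminescence because luciferase stays unfolded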
HSF1 inh: HSF1 inhibition | NIH3T3-HGL HSE-luciferase, MG132-induced, luminescence 8 h; hits give low values | activity change, negative = inhibition, % at 7.5 µM (by protocol) | hit rate 0.77% among 300,000;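 active = more than half of replicate wells show activity change below -50%, luminescence cut by over half; inconclusive = some wells, but at most half, below -50%; inactive = no replicate well below -50%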;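 also: luciferase reports HSF-1 transcriptional activity via heat shock element; 0% = median of DMSO wells and -100% = zero luminescence signal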
* = called active by the depositor; ? = inconclusive; nt = no result given.

SMILES | HSF1 activator | ARNT TACC3 PPI | HIF act | HSP90 inh | HSF1 inh
O=C(N/N=C/c1cc(Br)ccc1O)c1cccc(N2CCCC2=O)c1 | 12 | 11 | 42* | 1 | 1
COc1ccc(S(=O)(=O)Nc2ccc3c(c2)CC(=O)N([C@@H](C)CO)C[C@H](C)[C@H](CN(C)Cc2ccc(C(=O)O)cc2)O3)cc1 | nt | -6 | nt | nt | nt
CCN(CC)CCCn1c(=S)[nH]c2ncccc2c1=O | 62* | -3 | 0 | 2 | 16
Clc1cnc2nc(SC/C=C/c3ccccc3)[nH]c2c1 | 13 | nt | 0 | -1 | 18
NC(=S)N=Nc1c(O)[nH]c2ccc(F)cc12 | -4 | 6 | 0 | 2 | 0
COc1cc2ccccc2cc1C(=O)Nc1ccccc1N1CCCC1 | -20 | 2 | -1 | nt | 5
COCCN=c1scc(-c2cccs2)n1/N=C/c1ccc(O)c(O)c1O | -4 | 64* | 0 | 1 | -8
O=c1c2ccccc2nc(SCc2ccc([N+](=O)[O-])cc2)n1-c1ccc(Cl)cc1 | 12 | nt | 0 | 1 | 4
C=CCOc1ccc(/C=C2\SC(N)=NC2=O)cc1OC | 1 | 8 | 12* | -1 | 5
COc1ccc(C(=O)N/N=C/c2cccnc2)cc1 | -9 | 6 | 1 | 4 | -7
CCCC(=O)Nc1ccc2c(c1)C(=O)N(C)[C@@H]1CC[C@H](CC(=O)NCc3ccccc3Cl)O[C@@H]1CO2 | nt | -1 | nt | nt | nt
CCOc1ccc(C2C3=C(CCCC3=O)Nc3ccc4ncccc4c32)cc1 (configuration not stated) | 68* | 3 | -1 | -1 | 33
CCS(=O)(=O)c1ccc(O)c(NC(=O)c2cc(OC)c(OC)c(OC)c2)c1 | 3 | -2 | 0 | -5 | 0
COc1cc2c(cc1OC)CN(C(=O)[C@H]1[C@@H]3C(=O)O[C@@H](c4ccccc4)[C@@H](c4ccccc4)N3[C@@H](c3ccccc3OCCO)[C@]13C(=O)Nc1ccccc13)CC2 | nt | 0 | nt | nt | nt
O=C(NCc1ccco1)c1cc(-c2cccs2)on1 | 72* | -8 | 21* | 0 | 63
Cc1ccc(Cn2ccc(NC(=O)c3nn(C)cc3[N+](=O)[O-])n2)cc1 | 76* | -16 | nt | 4 | 56
O=C(Cn1c(Cc2ccccc2)nc2ccccc21)NCc1ccc2c(c1)OCO2 | 21 | -4 | 137* | 2 | 3
COc1ccc(C(=O)N/N=C/c2sc3ccccc3c2O)cc1 | 10 | 78* | 0 | 15 | -3
CCOC(=O)CCNC(=O)N1CCCC(C(=O)c2cccc(Cl)c2)C1 (configuration not stated) | 25 | 2 | 0 | -3 | 0
Cc1ccc(C)c(Cn2nnc3c(=O)[nH]c(C4CCN(C(=O)c5cccs5)CC4)nc32)c1 | 76* | 2 | 0 | 0 | 27
COc1ccccc1CN1CCCC(CN(CCN(C)C)C(=O)C2CCCC2)C1 (configuration not stated) | -71 | 2 | 0 | 0 | -62*
O=C(N/N=C/C(Cl)=C/c1ccccc1)c1ccccc1F | 76* | 2 | 4 | -5 | 33
C[C@@H]1CN([C@@H](C)CO)C(=O)Cc2cc(NC(=O)c3ccncc3)ccc2O[C@H]1CN(C)Cc1ccc(Cl)c(Cl)c1 | nt | 48* | nt | nt | nt
CCC(=O)Nc1ccc2c(c1)C(=O)N(C)C[C@H](OC)[C@@H](C)CN(C(=O)CC1CC1)[C@H](C)CO2 | nt | -3 | nt | nt | nt
COc1ccccc1S(=O)(=O)N(C)C[C@H]1OCc2ccccc2-c2c(n(C)c3ccccc23)C(=O)N([C@@H](C)CO)C[C@@H]1C | nt | 20 | nt | nt | nt
SMILES | HSF1 activator | ARNT TACC3 PPI | HIF act | HSP90 inh | HSF1 inh
CSc1sc(C(=O)OC(C)C)c2c1C(=O)CC(C)(C)C2 | 53* | 4 | 0 | 0 | 30
O=C(Nc1ccc2ccccc2c1)c1ccc(Br)o1 | 65* | -1 | 4 | -7 | 27
O=c1c2ccccc2[nH]c(=S)n1CCC1=CCCCC1 | 73* | -1 | 1 | 0 | 36
C[C@@H]1CN([C@@H](C)CO)C(=O)c2cc(Br)cnc2O[C@@H]1CN(C)CC1CCCC1 | nt | -8 | nt | nt | nt
COc1ccc(NC(=O)Nc2ccc3c(c2)C(=O)N([C@H](C)CO)C[C@H](C)[C@H](CN(C)Cc2ccc(C(F)(F)F)cc2)OCCCC[C@H](C)O3)cc1 | nt | -3 | nt | nt | nt
COc1ccc(OC)c(CNC(=O)C2CCCN(S(=O)(=O)N3CCC(C)CC3)C2)c1 (configuration not stated) | 27 | -4 | 25* | 0 | 8
CCOc1ccccc1N1CCN(CC(=O)NC(C)c2ccccc2)CC1 (configuration not stated) | -67 | 0 | -4 | -4 | -61*
COc1ccc(NC(=S)N2CCc3ccccc3C2)cc1 | 61* | -15 | 1 | -3 | 28
COCC#Cc1ccc([C@@H]2[C@@H](CO)N3CCCCN(Cc4cncnc4)C[C@@H]23)cc1 | nt | -1 | nt | nt | nt
O=C(c1cc(-c2ccc(F)cc2)on1)N1CCCC1 | 62* | 13 | 0 | 7 | 29
Cc1nc2ccccc2cc1OCc1ccc(Cl)cc1 | 59* | -11 | 3 | -1 | 37
CC1CCN(S(=O)(=O)c2ccc3c4c2CC(=O)N4CC(C)S3)CC1 (configuration not stated) | 3 | -5 | 187* | 2 | -2
C[C@@H]1CN([C@H](C)CO)C(=O)c2cc(-c3ccc(C#N)cc3)cnc2O[C@@H]1CN(C)C(=O)Nc1ccc(F)cc1 | nt | 0 | nt | nt | nt
C[C@@H]1CN([C@@H](C)CO)C(=O)Cc2cc(N(C)C)ccc2O[C@@H]1CN(C)C(=O)Nc1ccc2c(c1)OCO2 | nt | -5 | nt | nt | nt
O=C(O)/C=C/c1cnc2ccccc2n1 | -14 | -6 | -2 | 4 | -8
CO[C@H]1CN(C)C(=O)c2ccc(NC(=O)c3nc4ccccc4s3)cc2OC[C@@H](C)NC[C@H]1C | nt | 2 | nt | nt | nt
COc1ccc(NS(=O)(=O)c2ccc(-c3ccccn3)s2)cc1 | -90 | nt | 0 | nt | -87*
Cc1nc2cc(NC(=O)c3ccc(Br)s3)ccc2s1 | 56* | 2 | 1 | 0 | 34
Cc1[nH]c(C)c(C(=O)/C=C/c2ccc([N+](=O)[O-])cc2)c1C | 70* | 0 | -1 | 9 | 33
Cc1ccc(C(c2nnnn2C2CCCC2)N2CCc3ccccc32)cc1 (configuration not stated) | 59* | 28 | 2 | -1 | 16
CC(C)NC(=O)NCC[C@H]1CC[C@@H](NC(=O)Nc2ccccc2)[C@@H](CO)O1 | nt | 2 | nt | nt | nt
COc1ccc(-c2cc(C)nc(SCc3cccc(C(=O)O)c3)n2)cc1 | 0 | -15 | 0 | -3 | 0
O=C1C=CC(=O)c2c(O)c(N3CCN(CCOCCO)CC3)c(Br)c(O)c21 | nt | 17 | nt | nt | nt
